# Reference: PubChem BioAssay AID504332 (National Center for Advancing Translational Sciences (NCATS), 2011)
# In all, about 350,000 compounds went through this assay and about 31,000 (8.9%) were called active. About 15% were inconclusive and are not listed. Only a selection was taken, and actives are over-represented in it overall. A number with no mark means an inactive call. Calls come from the whole dose curve; as a rule, active = well fitted inhibition curve with a large enough effect; inconclusive = small, poorly fitted or top-dose-only effect; inactive = no such curve, though single readings can be large or run the other way.
# Target: Histone-lysine N-methyltransferase EHMT2 (Homo sapiens) (UniProt Q96KQ7)
# Experiment: qHTS Assay for Inhibitors of Histone Lysine Methyltransferase G9a; note: nearly all actives have a fitted effect of over 75% in size
# Details: G9a H3K9 monomethylation, AlphaScreen, 2 h; series mostly up to 59 µM; activity, negative = inhibition: at the top concentration
# Outline: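 Step 1: enzyme (final 20 nM) with compound, 15 min RT. Step 2: substrate peptide 500 nM and SAM 20 uM, 2 h RT. Step 3: anti-H3K9me1 antibody and AlphaScreen beads, 10 min, then plate read.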
# % is set by controls: 0 for no effect and ±100 for the full control effect; potency is the fitted concentration of half-maximal effect.
# Sequence of Histone-lysine N-methyltransferase EHMT2 (Homo sapiens) (Q96KQ7 913-1193 limits assumed): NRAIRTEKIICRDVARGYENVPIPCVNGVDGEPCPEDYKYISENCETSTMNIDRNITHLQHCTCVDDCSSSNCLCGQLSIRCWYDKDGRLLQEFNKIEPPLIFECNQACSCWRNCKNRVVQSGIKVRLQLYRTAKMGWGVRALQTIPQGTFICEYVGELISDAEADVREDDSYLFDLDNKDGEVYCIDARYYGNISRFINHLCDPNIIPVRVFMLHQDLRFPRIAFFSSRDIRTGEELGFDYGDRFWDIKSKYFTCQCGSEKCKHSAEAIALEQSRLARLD
Structure (SMILES),"activity, negative = inhibition",Potency
CCCCCC(=O)Nc1ccc(S(=O)(=O)Nc2ccc(Cl)nn2)cc1,2.65%,–
N#Cc1ccccc1-n1c(N)c(C(=O)N2CCCC2)sc1=S,19.8% [at 0.501 µM],–
COc1cc(OC)cc(C(=O)NNC(=O)CNC(=O)c2ccc(Br)o2)c1,-1.19% [at 102 µM],–
Clc1ccc(-n2nnnc2CN2CCCCC2)cc1Cl,15.7%,–
Cc1cccc(C(=O)OC(C)C(=O)NC2CCCc3ccccc32)c1O (stereo unspecified),18.2% [at 12.7 µM],–
Cc1ccc(NC(=O)Nc2sc3nc4n(c(=O)c3c2C)CCC(C)CC4)c(Cl)c1 (stereo unspecified),31.6%,–
O=C(CSc1nc(=O)[nH]c2c1CCCC2)Nc1cc(C(F)(F)F)ccc1Cl,10.2%,–
O=C1[C@H]2[C@@H](c3ccc(F)cc3)N3C(=O)N(c4ccc(C(F)(F)F)cc4)C(=O)[C@@]3(Cc3ccccc3)[C@H]2C(=O)N1C1CCCCC1,1.06% [at 12.7 µM],–
CC(C)NC(=O)/C(C#N)=C\c1ccc(N(C)C)c(Br)c1,–,39.8 µM (active)
COCCCC1CCN(C(=O)C2CCC(=O)N(C3CCCCCC3)C2)CC1 (stereo unspecified),11.5% [at 102 µM],–
CC1CCCCN1S(=O)(=O)c1ccc(F)c(C(=O)Nc2ccccc2C(F)(F)F)c1 (stereo unspecified),11.3%,–
Cc1ccc(S(=O)(=O)N2CCC(N3CCCCCC3)CC2)cc1,–,10 µM (active)
CCOC(=O)C1=C(c2ccc(OC)cc2)C(=O)c2ccccc2C1=O,–,31.6 µM (active)
Cc1cc2c(cc1C)C(c1cccc(OC(C)C)c1)CC(=O)N2 (stereo unspecified),-3.79%,–
COCCOC(=O)C1=C(C)NC(=O)NC1c1ccc(Cl)cc1 (stereo unspecified),20.2%,–
COc1ccc(CNC(=O)Cc2coc3ccc(C(C)C)cc23)cc1,12%,–
Cc1occc1-c1nnc(SCC(=O)NC2CCCCC2)o1,9.17% [at 12.7 µM],–
O=C(CSCc1cnn(-c2ccccc2)c1-n1cccc1)NCc1ccc(Cl)cc1,-27.5%,–
CCCC(=O)Nc1ccc2oc(-c3ccc(O)c(Br)c3)nc2c1,-0.852%,–
O=C(O[C@H]1[C@H](Cc2ccccc2)NS(=O)(=O)[C@H]2C[C@@H]3C=C[C@]12O3)c1ccc([N+](=O)[O-])cc1,-6.93% [at 2.33 µM],–
COc1ccc(-n2c(SC)nc3sc4c(c3c2=O)CCN(C(C)=O)C4)cc1,12%,–
COc1ccc(NC(=O)CCN2CCN(CCO)CC2)cc1,7.3%,–
Cc1ccc(Cn2ccc(NC(=O)C3C4CCC(C4)C3C(=O)O)n2)cc1 (stereo unspecified),–,56.2 µM (active)
COc1ccccc1CNC(=O)c1ccc(CS(=O)c2ccccc2Cl)o1 (stereo unspecified),2.15%,–
Cc1cccc(C(=O)NNC(=O)c2cccc([N+](=O)[O-])c2)c1,-38.6% [at 102 µM],–
O=[N+]([O-])c1cccc(/C=N/Nc2ncc(Br)cn2)c1,18% [at 0.501 µM],–

Structure (SMILES),"activity, negative = inhibition",Potency
CCOc1cc2[nH]c(=S)n(Cc3ccc(C(=O)N4CCN(C)CC4)cc3)c(=O)c2cc1OCC,4.55% [at 102 µM],–
OC(C#CCN1CCOCC1)(c1ccccc1)C1CCCCC1 (stereo unspecified),-18.1%,–
CCc1ccc(C(=O)NN=C2CCCCCC2)s1,1.85% [at 102 µM],–
COc1ccc(CC(=O)N2CC(=O)Nc3ccc(Br)cc3C2c2ccc(F)cc2)cc1OC (stereo unspecified),2.61%,–
OCCn1c(-c2ccccc2)csc1=Nc1ccccc1,–,44.7 µM (active)
O=C(Cc1c(O)c2ccccc2[nH]c1=O)NCc1ccccc1,1.62%,–
CCCCN(Cc1ccccc1)C(=O)C1CCN(Cc2sccc2C)CC1,–,14.1 µM (active)
Cc1cccc(OCCNC(=O)CSc2ccc(C(F)(F)F)cc2[N+](=O)[O-])c1,5.94%,–
CC(CCCc1ccccc1)NC(=O)c1nn(-c2ccc(Cl)cc2)nc1CO (stereo unspecified),0.317%,–
COc1cccc(-c2noc(C3CCCN(C(=O)c4ccc(F)cc4)C3)n2)c1 (stereo unspecified),21.1% [at 102 µM],–
O=c1[nH]c2cc(Br)ccc2n2cccc12,4.26%,–
COc1ccc(CCNS(=O)(=O)c2cc(-c3cc(C)no3)ccc2C)cc1OC,4.88%,–
CCN(CCO)C(=S)Nc1cc(C(=O)OC)ccc1C(=O)OC,-9.82% [at 102 µM],–
Cc1cccc(NC(=O)CSc2nc3c(oc4ccccc43)c(=O)n2-c2ccc(F)cc2)c1,4.81%,–
CCc1ccc(C(=O)N2CCN(S(=O)(=O)c3sc(C(=O)O)c(C)c3C(=O)O)CC2)cc1,10.3% [at 2.33 µM],–
O=c1/c(=C/c2ccc(CNS(=O)(=O)c3ccccc3)o2)sc2n1CCN=2,–,39.8 µM (active)
CC1CN(CC(=O)NC(C)c2ccccc2)CC(C)O1 (stereo unspecified),-10.2% [at 102 µM],–
CCOCCCNC(=O)c1cn(CC)c2ccc(S(=O)(=O)N3CCc4ccccc4C3)cc2c1=O,-4.51%,–
Cc1ccc(S(=O)(=O)CCC(=O)OCC(=O)NCCc2ccc(S(N)(=O)=O)cc2)cc1,1.87% [at 12.7 µM],–
CCN(CC)CCN(C(=O)c1cccc([N+](=O)[O-])c1)c1nc2ccc(OC)cc2s1,–,50.1 µM (active)
O=C(Nc1ccc2nc(SCCOc3ccccc3)sc2c1)c1ccco1,32.6%,–
CCOc1ccc(NC(=O)c2c(NC(=O)Cc3ccccc3)sc3c2CCC(C)C3)cc1 (stereo unspecified),–,2 µM (active)
CCC(C)C(=O)Nc1ccccc1N1CCN(c2ccc(F)cc2)CC1 (stereo unspecified),0.656% [at 102 µM],–
Cn1c(SCC(=O)N2CCCCC2)nc2c(c1=O)SCC2,8.93% [at 102 µM],–
COc1cc(NC(=O)CN2C(=O)NC(C)(c3ccc(OC(F)F)cc3)C2=O)cc(OC)c1OC (stereo unspecified),9.2% [at 102 µM],–
